Changes are numbered by the printed parent chain.
target: T1, SALL4 ZFC4 R900W (HT-SELEX) (Mus musculus, UniProt Q8BX22 870-940, R900W); test: HT-SELEX; high values mean tight binding; conditions: protein: recombinant; vector His6-GST; dsDNA, one strand shown
T1 sequence: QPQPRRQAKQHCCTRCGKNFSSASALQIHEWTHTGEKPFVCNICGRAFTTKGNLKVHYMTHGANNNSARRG
Method in brief: (§1)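 Recombinant mouse SALL4 zinc finger cluster 4 (residues 870–940, 1 µg), purified, was mixed with library DNA (1.5 µg in the first cycle, 200 ng thereafter) in 100 µl of buffer containing 10 mM Tris–HCl pH 7.5, 50 mM NaCl, poly(dI-dC) and DTT, and left for 10 min at room temperature. Complexes were captured on Ni2+ beads, washed, amplified by PCR and reselected for up to 6 cycles in triplicate, after which MiSeq sequencing and a 6-mer scan followed. Binding signal is the read fraction of each canonical k-mer, given as fold change relative to the starting random library.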

Sequence	binding signal [fold-change vs cycle 0]
CATACA	1.37 ± 0.0315
CCAAAG	0.801 ± 0.0292
GGACCA	0.466 ± 0.011
AACGCA	0.544 ± 0.00766
GCAAAA	0.786 ± 0.0174
GCCTAA	0.643 ± 0.0255
ATGTAC	1.38 ± 0.0189
CTAAAC	1.33 ± 0.0737
TAATTA	2.77 ± 0.208
CGGTAG	0.418 ± 0.01
CCGTAA	0.78 ± 0.0395
ACACCT	0.949 ± 0.0347
ACTTGG	0.907 ± 0.0234
AGACCC	0.511 ± 0.0173
GGGATA	0.967 ± 0.0568
CCTAAA	1.27 ± 0.0327
CCAAGG	0.535 ± 0.0059
CATTCA	1.48 ± 0.0487
CATGCA	0.757 ± 0.0296
AGTGTA	1.43 ± 0.0767

Sequence	binding signal [fold-change vs cycle 0]
AGAAAC	1.36 ± 0.0395
CCAGGA	0.546 ± 0.0174
AGCACA	0.77 ± 0.0406
CAGCAA	0.641 ± 0.0279
CTTGCA	0.7756 ± 0.00768
AGTCAT	1.53 ± 0.0494
ATTGGC	0.5 ± 0.0137
CTGTCC	0.493 ± 0.0175
AATTAC	2 ± 0.127
ACTTTC	1.42 ± 0.0806
GTAATA	2.09 ± 0.144
ACTTCT	1.64 ± 0.0808
AATAAA	2.68 ± 0.197
AGACTG	0.926 ± 0.0316
ATGAAA	1.98 ± 0.0876
AAAATC	1.58 ± 0.0564
ACGAAC	0.807 ± 0.0318
TCACCA	0.931 ± 0.0104
GGTAGA	0.849 ± 0.0219
CCATTC	0.923 ± 0.0207

target: T2, SALL4 ZFC4 G921D (HT-SELEX) (Mus musculus, UniProt Q8BX22 870-940, G921D); test: HT-SELEX; high values mean tight binding; conditions: protein: recombinant; vector His6-GST; dsDNA, one strand shown
T2 sequence: T1 sequence with W31R, G52D
Method in brief: as §1

Sequence	binding signal [fold-change vs cycle 0]
CATACA	1.32 ± 0.0664
CCAAAG	0.848 ± 0.0204
GGACCA	0.557 ± 0.0733
AACGCA	0.669 ± 0.0225
GCAAAA	0.873 ± 0.0736
GCCTAA	0.746 ± 0.0372
ATGTAC	1.32 ± 0.0512
CTAAAC	1.27 ± 0.0849
TAATTA	2.33 ± 0.317
CGGTAG	0.514 ± 0.0341
CCGTAA	0.825 ± 0.0254
ACACCT	0.979 ± 0.022
ACTTGG	0.936 ± 0.0313
AGACCC	0.612 ± 0.0617
GGGATA	0.94 ± 0.0469
CCTAAA	1.18 ± 0.0527
CCAAGG	0.642 ± 0.0371
CATTCA	1.41 ± 0.0654
CATGCA	0.805 ± 0.0272
AGTGTA	1.36 ± 0.1

Sequence	binding signal [fold-change vs cycle 0]
AGAAAC	1.31 ± 0.0847
CCAGGA	0.63 ± 0.0152
AGCACA	0.894 ± 0.0466
CAGCAA	0.737 ± 0.0707
CTTGCA	0.856 ± 0.0345
AGTCAT	1.46 ± 0.106
ATTGGC	0.665 ± 0.0716
CTGTCC	0.587 ± 0.0324
AATTAC	1.82 ± 0.181
ACTTTC	1.37 ± 0.0709
GTAATA	1.81 ± 0.189
ACTTCT	1.45 ± 0.0874
AATAAA	2.21 ± 0.297
AGACTG	0.92 ± 0.0254
ATGAAA	1.79 ± 0.147
AAAATC	1.53 ± 0.0679
ACGAAC	0.861 ± 0.0438
TCACCA	0.988 ± 0.0172
GGTAGA	0.892 ± 0.0246
CCATTC	0.938 ± 0.0225

Reference: paper PMC9838217, “Structure of SALL4 zinc finger domain reveals link between AT-rich DNA binding and Okihiro syndrome”
